According to the supplement of paper PMC3334620:
The full ranking holds about 33,000 sequences; the median of “E-score (-0.5 to 0.5)” is about -0.013, and the highest 2% start at about 0.3. What follows is part of a selection rich in the highest values, with near analogues and random picks from the rest.

These sequences were tested against T1, Msn1 (UniProt P22148) (assay: PBM E-score (8-mer binding enrichment) (E-score (-0.5 to 0.5)); higher = stronger / more preferred TF binding). Details: protein concentration: 200 nM; construct: GST-full length.
T1 sequence: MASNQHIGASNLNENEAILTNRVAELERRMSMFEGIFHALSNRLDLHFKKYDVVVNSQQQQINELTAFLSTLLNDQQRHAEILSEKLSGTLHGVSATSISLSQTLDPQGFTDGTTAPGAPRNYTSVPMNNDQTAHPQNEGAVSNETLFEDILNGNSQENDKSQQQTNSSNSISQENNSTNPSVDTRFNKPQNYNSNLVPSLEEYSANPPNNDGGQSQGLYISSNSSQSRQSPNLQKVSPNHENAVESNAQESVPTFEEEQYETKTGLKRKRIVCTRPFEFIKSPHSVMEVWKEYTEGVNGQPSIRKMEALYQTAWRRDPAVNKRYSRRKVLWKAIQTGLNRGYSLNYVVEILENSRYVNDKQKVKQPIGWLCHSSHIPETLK
Procedure, shortened: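 For each ungapped eight-base word taken together with its reverse complement, the Universal PBM Analysis Suite assigned an E-score. Binding data came from GST-tagged yeast transcription factors, applied at about 100-200 nM, on universal all-10-mer Agilent arrays made double-stranded by primer extension. Fluorescent anti-GST marked bound protein, and scans were normalised with masliner.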
For CAGAATGA, the “PBM E-score” value was 0.0577. With CGTTGTGC the “PBM E-score” value was 0.114. With AAATATAA the “PBM E-score” value was 0.272. For AGATCTGC, the “PBM E-score” value was 0.0313. With AATTGGAC the “PBM E-score” value was 0.342. In the case of AGTCTCCG, the “PBM E-score” value is reported as 0.159. In the case of ATGACAGC, the “PBM E-score” value is reported as 0.149. In the case of AGACATTG, the “PBM E-score” value is reported as 0.402. AAATGACA was tested, and the “PBM E-score” value was 0.278. With ATAGCACA the “PBM E-score” value was -0.0389. In the case of CTACATTC, the “PBM E-score” value is reported as -0.121. In the case of AATCCTTA, the “PBM E-score” value is reported as -0.134. With CACATGAA the “PBM E-score” value was 0.0613. For CCATATTA, the “PBM E-score” value was 0.21. For CCGAAAAC, the “PBM E-score” value was 0.0665. In the case of ACAATGGG, the “PBM E-score” value is reported as 0.196. In the case of ATGACAAC, the “PBM E-score” value is reported as 0.311. In the case of TGAAGACA, the “PBM E-score” value is reported as 0.328. In the case of GTACTAGA, the “PBM E-score” value is reported as 0.308. With CAGTTTAC the “PBM E-score” value was -0.0477. With ACCTGTCT the “PBM E-score” value was 0.0544. With GATTTGTA the “PBM E-score” value was 0.31. For GTCTGAAA, the “PBM E-score” value was 0.241. With AGTGACAA the “PBM E-score” value was 0.302. In the case of CTTTGTAA, the “PBM E-score” value is reported as 0.168. With ACCGCGTG the “PBM E-score” value was -0.118. With AATTAGCG the “PBM E-score” value was 0.0486. With TACAGCAA the “PBM E-score” value was 0.00838. For CTCCGAGA, the “PBM E-score” value was 0.152. With TCCGAGAA the “PBM E-score” value was 0.346. For GTGATCTA, the “PBM E-score” value was 0.00906. With GGGACGAA the “PBM E-score” value was 0.187. For AGATTTTC, the “PBM E-score” value was 0.0741. For GTGACAAC, the “PBM E-score” value was 0.139. For CCCAGGAC, the “PBM E-score” value was 0.0729. For ATGTCCCG, the “PBM E-score” value was 0.474. GGGGACAC was tested, and the “PBM E-score” value was 0.28. GACATGGA was tested, and the “PBM E-score” value was 0.342. GAGAAACC was tested, and the “PBM E-score” value was -0.0447. GGGACCCA was tested, and the “PBM E-score” value was -0.139. ATGTCCGA was tested, and the “PBM E-score” value was 0.475. With CCCCATAG the “PBM E-score” value was -0.15. AGGTGCCC was tested, and the “PBM E-score” value was -0.275. For AGACATAA, the “PBM E-score” value was 0.373. With ATATGAGA the “PBM E-score” value was 0.0596. GCGCTTGA was tested, and the “PBM E-score” value was 0.00998. AACGCTAC was tested, and the “PBM E-score” value was -0.137. In the case of ATTAGGAC, the “PBM E-score” value is reported as 0.37. For TACAAGAA, the “PBM E-score” value was 0.169. With TCGGGACA the “PBM E-score” value was 0.456. In the case of ATGGACGA, the “PBM E-score” value is reported as 0.273. For AGTCCGGA, the “PBM E-score” value was 0.267. TCCGGAAA was tested, and the “PBM E-score” value was 0.248. For ACCGTCTA, the “PBM E-score” value was -0.11. In the case of GTTAAGAA, the “PBM E-score” value is reported as -0.0961. With CGGACCAA the “PBM E-score” value was 0.256. With ATGTTTTG the “PBM E-score” value was 0.12. In the case of ATATTCGG, the “PBM E-score” value is reported as 0.11. In the case of ACAAGTCA, the “PBM E-score” value is reported as 0.0996. In the case of CAAATTTC, the “PBM E-score” value is reported as 0.184. In the case of CTGCAAGC, the “PBM E-score” value is reported as -0.17. TATACAAA was tested, and the “PBM E-score” value was 0.183. With CAGACATA the “PBM E-score” value was 0.366. For AATGCGGG, the “PBM E-score” value was 0.145. In the case of AATGGTCG, the “PBM E-score” value is reported as -0.0526. With AGGTGTCC the “PBM E-score” value was 0.263. With AGCCTGTG the “PBM E-score” value was -0.221. With ACATTTCT the “PBM E-score” value was 0.204. For ATATTTTG, the “PBM E-score” value was 0.176. With AGAGATAT the “PBM E-score” value was 0.0248. In the case of ATTGTCGA, the “PBM E-score” value is reported as 0.144. With AGAAGAGC the “PBM E-score” value was -0.0669. With CTTTGTAC the “PBM E-score” value was 0.322. With CTAAATGC the “PBM E-score” value was 0.035. With ATTAGCAA the “PBM E-score” value was 0.22. With ACGGACAG the “PBM E-score” value was 0.175. With CTGGTCCC the “PBM E-score” value was -0.218. For ATTCGCTG, the “PBM E-score” value was 0.00671. In the case of GATCGGCC, the “PBM E-score” value is reported as -0.0564. With CGTGACAG the “PBM E-score” value was 0.0649. For AGCCCTCG, the “PBM E-score” value was -0.123. AGTTACAT was tested, and the “PBM E-score” value was -0.0774. In the case of CCCTAGCA, the “PBM E-score” value is reported as -0.119. In the case of ACTTCCAG, the “PBM E-score” value is reported as -0.219. For GCCGTCGC, the “PBM E-score” value was -0.0331. For AGTCCTGC, the “PBM E-score” value was 0.0243. GCCTTTCA was tested, and the “PBM E-score” value was -0.179. ATATGTTG was tested, and the “PBM E-score” value was 0.0727. CCATAGAG was tested, and the “PBM E-score” value was 0.0389. With GTATGTTA the “PBM E-score” value was 0.0222. In the case of GTGACACA, the “PBM E-score” value is reported as 0.286. With GAATGACC the “PBM E-score” value was 0.201. With CTATTCTC the “PBM E-score” value was -0.0396. In the case of CGTCCGGA, the “PBM E-score” value is reported as 0.331. With CATGTCAC the “PBM E-score” value was 0.291. With ACTGTCGC the “PBM E-score” value was -0.134. For ATCAGGAC, the “PBM E-score” value was 0.307. In the case of AGACATAC, the “PBM E-score” value is reported as 0.327. In the case of AGATTAAA, the “PBM E-score” value is reported as 0.309. With ATAGCGGG the “PBM E-score” value was -0.192. TATGTCGA was tested, and the “PBM E-score” value was 0.289. With TGTCTCAA the “PBM E-score” value was 0.384. In the case of TCGCAAGA, the “PBM E-score” value is reported as -0.177. With ATGTAAAG the “PBM E-score” value was -0.0428. In the case of CCGGGATC, the “PBM E-score” value is reported as 0.0583. With CTTGGCCA the “PBM E-score” value was -0.0402. For AGAGGACA, the “PBM E-score” value was 0.353. For AAAAATGG, the “PBM E-score” value was 0.311. In the case of GTCGAGTA, the “PBM E-score” value is reported as -0.0563. For AATATTAT, the “PBM E-score” value was 0.208. For ACAGGACG, the “PBM E-score” value was 0.0345. For CCAGGTGC, the “PBM E-score” value was -0.205. For AATAAAGT, the “PBM E-score” value was 0.209. CAAGCGCA was tested, and the “PBM E-score” value was 0.185. In the case of CGAACATA, the “PBM E-score” value is reported as 0.128. For TCTGGACA, the “PBM E-score” value was 0.381. For ACAAGTCC, the “PBM E-score” value was 0.363. GTTGAGGA was tested, and the “PBM E-score” value was -0.00729. AAAAATAT was tested, and the “PBM E-score” value was 0.208. With CTGAGCTC the “PBM E-score” value was 0.0318. AACACATG was tested, and the “PBM E-score” value was 0.07. With CAGGACAC the “PBM E-score” value was 0.407. With AAGGACGT the “PBM E-score” value was 0.32. ATACTAGA was tested, and the “PBM E-score” value was 0.125. AAGCGGAC was tested, and the “PBM E-score” value was 0.014. For AGAACAAG, the “PBM E-score” value was 0.151. For GTGTACCA, the “PBM E-score” value was 0.189. In the case of CAAAGTTG, the “PBM E-score” value is reported as 0.101. In the case of TAGTACAA, the “PBM E-score” value is reported as 0.321. ACTGTCCA was tested, and the “PBM E-score” value was 0.0386. In the case of CACGCTAG, the “PBM E-score” value is reported as -0.0343. TAAGACAA was tested, and the “PBM E-score” value was 0.395. AATGTCCG was tested, and the “PBM E-score” value was 0.481. In the case of CCCTAAAC, the “PBM E-score” value is reported as -0.171. With CGAAGATC the “PBM E-score” value was -0.0505. ACAGGGAC was tested, and the “PBM E-score” value was 0.324. With AGAAAACT the “PBM E-score” value was 0.116. For GACGCGAA, the “PBM E-score” value was 0.0618. For CCATGTCG, the “PBM E-score” value was 0.239. With GCATGACA the “PBM E-score” value was 0.199. With AGTGTCTA the “PBM E-score” value was 0.188. With GAATTGTC the “PBM E-score” value was 0.392. For CGGGTTGA, the “PBM E-score” value was -0.255. For CTGATGTC, the “PBM E-score” value was 0.282. With GTGTACAC the “PBM E-score” value was 0.162. In the case of ACTGTCTC, the “PBM E-score” value is reported as -0.00421. With CTACAAAA the “PBM E-score” value was 0.0933. With CACTGGGA the “PBM E-score” value was 0.131. In the case of AGTTTGTG, the “PBM E-score” value is reported as -0.0605. With GCATATTA the “PBM E-score” value was 0.0109. For CGCGGTCC, the “PBM E-score” value was -0.0855. TGAGACCA was tested, and the “PBM E-score” value was -0.0631. CTTCGGTA was tested, and the “PBM E-score” value was -0.0133. CGTGTCGA was tested, and the “PBM E-score” value was 0.0442. AGGCAAAA was tested, and the “PBM E-score” value was 0.163. With ATGTGTCC the “PBM E-score” value was 0.438. In the case of CTGCTACC, the “PBM E-score” value is reported as -0.0604. With ACCAGGAC the “PBM E-score” value was 0.329. ATGCGTGC was tested, and the “PBM E-score” value was -0.0193. For CCCTTGTC, the “PBM E-score” value was 0.204. CACACTAC was tested, and the “PBM E-score” value was -0.188. For AATGTCTG, the “PBM E-score” value was 0.436. With ACAGTGCC the “PBM E-score” value was 0.063. With AGGGGACC the “PBM E-score” value was -0.207. In the case of AAGGACGC, the “PBM E-score” value is reported as 0.167. With ATGTGTCG the “PBM E-score” value was 0.194. With AGTTGTCC the “PBM E-score” value was 0.441. For GACATACC, the “PBM E-score” value was 0.4. For AACATATC, the “PBM E-score” value was 0.0631. GTATGACA was tested, and the “PBM E-score” value was 0.294. With GAAATGAC the “PBM E-score” value was 0.216. In the case of CTTAGGAC, the “PBM E-score” value is reported as 0.269. With TGCGACCA the “PBM E-score” value was 0.0994.
